# Source: PubChem BioAssay
# This excerpt belongs to a sample that is enriched for hits.
# Shiga toxin inh: blocks Shiga toxin action in Vero cells. inhibition, % at 38.7 µM. actives 9.2% (n = 290,000). Vero cells, Shiga toxin protein synthesis inhibition reporter; in the data active means inhibition mostly above about 28%, no sharp cut-off; inactive means mostly below about 43%; further: 0% is about no effect
# Cycloheximide cs: affects cycloheximide protein synthesis inhibition readout, counter-screen. cell reporter, cycloheximide protein synthesis inhibition counterscreen. max response, %. actives 12% (n = 300,000). AID 2314; in the data active means max response mostly above about 13%, no sharp cut-off; inactive means mostly below about 14%; further: read at 38.3 µM for the half of the compounds with a filed dose; 0% is about no effect
# MARV entry inh: Marburg virus entry inhibition; actives 1.8% (n = 300,000); Marburg virus pseudotyped entry inhibition, cell reporter; Potency, µM (series often up to 37.8 µM), for inactives: top-dose activity change, negative = inhibition, most hits filed as inhibitors; calls by dose curve; tested in HEK293 cells; further: potency means the concentration at half of the fitted maximal effect; on the % scale 0 is the no-effect control and ±100 the full control effect
# Vaccinia Venus: inhibitors of vaccinia virus (Venus reporter); Potency, µM (highest dose often 36.5 µM), for the others: top-dose activity change, negative = inhibition, hits mostly inhibitors; actives 0.46% (n = 330,000); Vaccinia virus Venus reporter expression, fluorescence; calls by dose curve; tested in A549 cells; further: potency means the concentration at half of the fitted maximal effect; on the % scale 0 is the no-effect control and ±100 the full control effect; nearly all actives have a fitted effect of over 30% in size
# Vaccinia mCherry: inhibitors of vaccinia virus infection (mCherry reporter signal); AID 720579; actives 0.63% (n = 310,000); Vaccinia virus mCherry reporter infection, fluorescence; Potency, µM (titrated, usually from 36.5 µM), inactives show top-dose activity change, negative = inhibition, most hits filed as inhibitors; calls by dose curve; tested in A549 cells; further: potency means the concentration at half of the fitted maximal effect; on the % scale 0 is the no-effect control and ±100 the full control effect; nearly all actives have a fitted effect of over 35% in size
# LASV entry inh: inhibitors of Lassa virus binding or cell entry; Lassa virus pseudotype entry inhibition, cell reporter; Potency, µM (highest dose often 37.9 µM), without a hit: at the highest dose activity change, negative = inhibition, actives largely listed as inhibitors; actives 1.2% (n = 300,000); AID 540256; calls by dose curve; tested in HEK293 cells; further: potency means the concentration at half of the fitted maximal effect; on the % scale 0 is the no-effect control and ±100 the full control effect; nearly all actives have a fitted effect of over 50% in size
# * marks the source's active call; other numbers are inactive results; i = inactive; ? = inconclusive; · = not tested or not shown; [ ] = remark or other dose.
SMILES,Shiga toxin inh,Cycloheximide cs,MARV entry inh,Vaccinia Venus,Vaccinia mCherry,LASV entry inh
CCCn1c(=O)[nH]c(=O)c2c1nc(-c1ccc(C(F)(F)F)cc1)n2CCOC,14,-9,4%[46.1 µM],-4%,2%,·
Cc1cc(C)c(-c2csc(-c3cc4ccccc4oc3=O)n2)cc1C,·,·,-15%[46.1 µM],4%,-11%,-6%[46.1 µM]
CCOc1ccc(NC(=O)c2ccc3[nH]c(C)c(C)c3c2)cc1,·,·,·,-8%,i,?
O=C(CNC(=O)c1cccs1)Nc1cccc(S(=O)(=O)N2CCOCC2)c1,·,·,23%,-9%,i,-17%
Cc1nn(CCOc2ccccc2)c(=O)n1-c1ccc(F)cc1,62*,32*,-5%,-7%,-10%,?
Cc1ccc(NC(=S)NC(=O)Cc2ccccc2)c(O)c1,29,32*,-27%,-16%,-11%,0%
CCOc1ccccc1NC(=O)Cn1nnc2sc(-c3ccccc3)cc2c1=O,·,·,-8%[46.1 µM],-18%,-11%,20%[46.1 µM]
CCOc1ccc(-c2cc3nc(C4CCN(C(=O)OC(C)(C)C)CC4)c(C(=O)Nc4c(C)cccc4C)cn3n2)cc1,·,·,7.1µM*,-16%,-7%,-4%[46.1 µM]
CC(=O)N1CCCC1(C(=O)O)c1ccccc1 (configuration not stated),11,2,16%[46.1 µM],-12%,-13%,-1%
COC(=O)c1ccccc1NC(=O)NCc1ccccn1,-8,-2,0%,-12%,-16%,22%
CC1CC1C(=O)OCC(=O)NC(=O)NC12CC3CC(CC(C3)C1)C2 (configuration not stated),86*,43*,?,-14%,i,-2%
COc1ccc2c(c1)cc(CNc1ccc(OC)c(OC)c1)c(=O)n2CC(=O)Nc1ccc(F)cc1,·,·,·,10%,-5%,-3%[46.1 µM]
COC(=O)Cn1ncc2c(C)n(Cc3ccccc3)c(C)c2c1=O,74*,39*,·,-3%,i,·
C/C=C/c1ccc(OCC(=O)Nc2cc(OC)c(OC)c(OC)c2)c(OC)c1,-7,-2,?,-18%,-21%,10µM*
O=C(c1ccccn1)N(c1ccccc1)C1(C(=O)NC2CCCCC2)CCCCC1,-8,3,3%,-7%,i,-1%
CCCCNC(=O)C1(C)CCN1C(=O)c1ccc2ccccc2n1 (configuration not stated),·,·,·,4%,37%,·
CCOP(=O)(CCP(=O)(OCC)OCC)OCC.C[CH2][Sn]([Cl])([Cl])[CH2]C,·,·,?,-23%,-6%,13µM*
O=C1CC(/C=C/c2ccc(Cl)cc2)=Nc2ccccc2N1,97*,39*,·,·,·,·
Cc1n[nH]c(C)c1S(=O)(=O)N(CC(=O)Nc1ccc2c(c1)OCCO2)c1ccc(C(C)C)cc1,10,26*,8%,-8%,12%,·
CC(=O)N1N=C(c2ccc(C)o2)CC1c1ccc(Br)cc1 (configuration not stated),87*,43*,-1%,·,·,4%
Cc1cc(C(=O)CN2C(=O)NC3(CCCc4sccc43)C2=O)c(C)n1-c1ccccc1 (configuration not stated),29*,39*,-9%,-26%,-4%,?
CCCCCCCCCCCCCCCC[n+]1cccc2ccccc21,-13,-9,?,10µM*,10µM*,7.9µM*
Cc1ccccc1/C=N/N=C1/NC(=O)CCS1,92*,40*,7%[46.1 µM],-4%,-2%,-32%
COc1cccc(NC(=O)CCNC(=O)C2CCN(S(=O)(=O)c3ccc(F)cc3)CC2)c1,-7,-2,·,·,·,·
O=C(NCc1cccc(OC(F)(F)F)c1)c1cccc2c1C(=O)c1ccc(-c3ccc(F)cc3OCc3ccccc3)cc1S2(=O)=O,·,·,·,-8%,i,·
SMILES,Shiga toxin inh,Cycloheximide cs,MARV entry inh,Vaccinia Venus,Vaccinia mCherry,LASV entry inh
CCCCn1cnc2cc(NCc3ccncc3)ccc21,1,7,-15%,-10%,-8%,23%[14.3 µM]
Cc1ccc2cccc(NC(=O)COc3ccccc3[N+](=O)[O-])c2n1,·,·,-22%[46.1 µM],-3%,-3%,-20%[46.1 µM]
CCOC(=O)C1CCN(Cc2ccc(OC)c(C)c2OC)CC1,-14,-7,-45%,·,·,-40%
COc1ccc(/C(N)=N/OC(=O)CCc2ccccc2)cc1,93*,52*,0%[46.1 µM],16%,i,6%[46.1 µM]
CCOP(=O)(OCC)OCC,·,·,·,-6%,-16%,·
CCOc1ccc(N2C(=O)c3ccccc3C2O)cc1 (configuration not stated),64*,45,·,-9%,i,·
Cn1c(=O)n(C)c2cc(NC(=O)CCc3ccccc3)c(Br)cc21,6,-3,·,·,·,·
O=C(NN=C(Cc1ccccc1)Cc1ccccc1)c1ccccc1F,91*,38*,-1%[46.1 µM],-8%,-1%,-3%
O=C(CSCc1cccc(F)c1)N1CCN(c2ccccc2)CC1,83*,41*,10%,·,·,19%
CCOC(=O)c1nn(-c2ccc(C)cc2)cc1C(=O)c1ccccc1,113*,68*,?,·,·,10%
COc1cccc(OC)c1OCCNCC1CSc2ccccc2O1 (configuration not stated),·,·,26µM*,-8%,i,?
CCCCc1ccc(S(=O)(=O)NC(=O)C2(C)CCN2C(=O)C/C=C/c2ccccc2)cc1 (configuration not stated),·,·,·,2%,13%,·
COc1cccc(C(=O)N/N=C(\C)c2ccc(NC(=O)Cc3ccccc3)cc2)c1OC,27,18*,18%[46.1 µM],-8%,i,-3%[46.1 µM]
O=C(CSc1nnc(-c2cccc(Br)c2)o1)NCC1CCCO1 (configuration not stated),·,·,·,14µM*,?,·
Cc1cccc(C(=O)NCC2CCCO2)c1 (configuration not stated),30,11,?,-5%,·,26%
CN1CCN(c2ccc(NC(=O)c3ccc4c(c3)OCCO4)cc2)CC1,81*,36*,?,4%,i,-1%
Cc1[nH]c(=O)[nH]c(=O)c1NC(=O)CSc1ncccc1-c1nc2ccccc2[nH]1,49,20,1%,·,·,-22%
Cc1c(-c2ccccc2)n(-c2ccccc2O)c2nc3c(c(=O)n(C)c(=O)n3C)n12,·,·,?,-16%,-18%,?
COc1ccc(OC)c(NC(=O)[C@@]2(CC(=O)O)CC(/C=C/c3ccccc3)=NO2)c1,1,-3,28%[46.1 µM],-9%,-18%,26%[46.1 µM]
COc1ccc(CNC(=O)COC(=O)/C=C/c2ccco2)cc1,-2,-3,-1%,·,·,1%
COc1cc(C(CC(=O)Nc2cc(C)ccc2C)N2Cc3ccccc3C2=O)cc(OC)c1OC (configuration not stated),·,·,·,-1%,3%,-19%[46.1 µM]
CCOC(=O)C1(Cc2cccc(Cl)c2)CCCN(C(=O)c2occc2C)C1 (configuration not stated),26,14,·,·,·,·
Cc1cccc2nc(COc3ccc4ccccc4c3Br)cn12,48*,46*,10µM*,-5%,-5%,?
COC(=O)C/C=C/[C@@H](C)[C@H](O)c1ccccc1Br,·,·,-29%[14.2 µM],·,·,·
Cc1cc(F)ccc1S(=O)(=O)N1CCCOC1CNC(=O)C(=O)NCc1ccccn1 (configuration not stated),23,-3,12%,-14%,-13%,0%
SMILES,Shiga toxin inh,Cycloheximide cs,MARV entry inh,Vaccinia Venus,Vaccinia mCherry,LASV entry inh
C/C(=N\NC(=O)c1ccn[nH]1)c1cn(C)nc1C,117*,44*,?,-18%,i,?
CCC(=O)NC(c1ccc(C)cc1)c1ccc2cccnc2c1O (configuration not stated),2,13,3.2µM*,?,?,11µM*
Nc1ncccc1OCc1ccc(Cl)c(Cl)c1,56*,47*,-1%[46.1 µM],-3%,i,?
CCOC(=O)c1c(-c2ccc(OC)cc2)csc1NC(=O)C1CCCO1 (configuration not stated),-5,-1,-25%,·,·,?
CC(=O)N(/N=C1\Sc2ccccc2C1=O)c1ccccc1C,91*,68*,?,0%,-6%,?
C[C@H]1CN([C@@H](C)CO)C(=O)CCCn2nncc2CO[C@H]1CN(C)C(=O)c1ccc(N2CCN(C)CC2)cc1,·,·,·,6%,?,·
